Test results taken from PubChem BioAssay (EPA / NIEHS).
Inconclusive results are not listed. The source made the active and inactive calls. How the source made its calls, unless noted: active means hit-call score of the fitted dose curve at least 0.9, where 1 is the maximum; inactive means score below 0.9.

Assays:
[1] = target: Estrogen receptor (Homo sapiens) (UniProt P03372); test: CCTE_Deisenroth_AIME_384WELL_LUC_Active: CCTE's 384-well Estrogen Receptor Transactivation Assay with AIME metabolic competence (ERTA luciferase; metabolism positive), Deisenroth Lab (AID 2284030; active means hit-call score of the fitted dose curve at least 0.9, where 1 is the maximum)
Chain of Estrogen receptor (Homo sapiens) (P03372 whole entry, looked up): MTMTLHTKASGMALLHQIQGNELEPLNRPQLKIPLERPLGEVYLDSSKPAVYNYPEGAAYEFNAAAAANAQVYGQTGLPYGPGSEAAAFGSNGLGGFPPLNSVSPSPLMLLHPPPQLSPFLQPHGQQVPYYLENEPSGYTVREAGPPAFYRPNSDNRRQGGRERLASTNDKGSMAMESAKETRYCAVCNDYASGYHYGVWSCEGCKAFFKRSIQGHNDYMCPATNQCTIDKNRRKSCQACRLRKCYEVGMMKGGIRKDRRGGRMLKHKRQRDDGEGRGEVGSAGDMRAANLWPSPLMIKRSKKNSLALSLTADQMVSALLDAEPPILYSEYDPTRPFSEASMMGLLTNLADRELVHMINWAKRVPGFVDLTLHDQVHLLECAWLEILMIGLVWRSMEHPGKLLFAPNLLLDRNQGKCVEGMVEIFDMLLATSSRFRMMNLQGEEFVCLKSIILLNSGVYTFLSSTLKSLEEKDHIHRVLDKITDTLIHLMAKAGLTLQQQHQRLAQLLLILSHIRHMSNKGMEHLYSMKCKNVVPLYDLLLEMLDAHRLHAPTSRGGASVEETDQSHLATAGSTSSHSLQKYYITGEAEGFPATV
Method in brief: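 AIME metabolism-positive mode: chemicals 0.002 - 200 uM, 2 h with alginate-bound PB/BNF-induced rat S9 → medium to VM7Luc4E2 ERTA, 24 h → luciferase. Positive fit vs 17beta-estradiol; n=4 typical.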

[2] = CCTE_Deisenroth_AIME_384WELL_CTox_Active: Cytotoxicity Assessment (CTOX) in CCTE's 384-well Estrogen Receptor Transactivation Assay with AIME metabolic competence (metabolism positive), Deisenroth Lab (AID 2284037; active means hit-call score of the fitted dose curve at least 0.9, where 1 is the maximum;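 further: chemicals first conditioned 2 h by alginate-bound induced rat liver S9 before cells; activity means signal loss indicating cell death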)
Method in brief: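 Cytotoxicity in VM7Luc4E2 breast cells, 24 hour, measured as protease-substrate fluorescence loss, after 2-hour metabolic conditioning with induced rat hepatic S9 in alginate microspheres. Concentrations 0.002 - 200 uM, 10 points, bidirectional fitting.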

[3] = target: Estrogen receptor (Homo sapiens) (UniProt P03372); test: CCTE_Deisenroth_AIME_384WELL_LUC_Inactive: CCTE's 384-well Estrogen Receptor Transactivation Assay without AIME metabolic competence (ERTA luciferase; metabolism negative), Deisenroth Lab (AID 2284038; active means hit-call score of the fitted dose curve at least 0.9, where 1 is the maximum;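 further: VM7Luc4E2 breast cells given medium preincubated 2 h with S9-free microspheres; hits raise estrogen receptor luciferase signal so potencies reflect agonists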)
Experimental: CCTE_Deisenroth_AIME_384WELL (AIME metabolism assay) is a cell-based, single-readout assay that uses VM7Luc4E2, a human mammary gland/breast cell line, with measurements taken at 24 hour after chemical dosing in a 384-well plate.CCTE_Deisenroth_AIME_384WELL_LUC_Inactive is one of four assay components measured or calculated from the CCTE_Deisenroth_AIME_384WELL assay. It is designed to make measurements of luciferase induction, a form of inducible reporter, as detected with bioluminescence signals by luciferase-coupled ATP quantitation technology.CCTE_Deisenroth_AIME_384WELL_LUC_Inactive is a component of the CCTE_Deisenroth_AIME_384WELL assay that measures the effect of retroftting the VM7Luc ERTA assay with the Alginate Immobolization of Metabolic Enzymes (AIME) metabolism method. AIME is optimized to impart phase I hepatic metabolism using phenobarbital/beta-naphthoflavone induced hepatic S9 from male Sprague Dawley rats. Parent chemicals are incubated for 2 hours in the AIME assay prior to transfer to the VM7Luc ERTA assay plate. […] This endpoint evaluates reporter induction in metabolism negative mode. Using a type of inducible reporter in VM7Luc cells, gain-of-signal activity can be used to understand changes in the reporter gene as they relate to xenobiotic metabolism and the gene ESR1. This assay endpoint, CCTE_Deisenroth_AIME_384WELL_LUC_Inactive, was analyzed in the positive analysis fitting direction relative to 17beta-estradiol as the positive control in the ERTA assay. To generalize the intended target to other relatable targets, this assay endpoint is annotated to the nuclear receptor intended target family, where the subfamily is steroidal.
The AIME procedure consists of a preparative "pre-stamping" step using a barium chloride/poly-L-lysine (PLL) solution followed by "stamping" the lid in alginate-hepatic S9 (metabolism positive) or alginate-water (metabolism negative) to form microspheres. Once stamping is completed, the AIME lids are placed in duplicate microplates (metabolism positive or negative) containing chemical solutions and incubated for two hours to facilitate metabolic reactions. The conditioned medium, containing parent chemical or metabolites, is then transferred to the cell-based VM7Luc Estrogen Receptor Transactivation Assay (ERTA) for 24 hours. A typical experimental design tests a 10-point concentration series (0.002 - 200 uM) for 8 compounds (96-well format)1 or 32 compounds (384-well format)2 in single technical replicate. AIME assay controls include trans-stilbene (bioactivated control) and ethylparaben (bioinactivated control). ERTA assay plate controls include 17-beta estradiol (positive control) and DMSO (solvent control). Experiments typically comprise a minimum of four experimental replicates (n=4).

[4] = CCTE_Deisenroth_AIME_384WELL_CTox_Inactive: Cytotoxicity Assessment (CTOX) in CCTE's 384-well Estrogen Receptor Transactivation Assay without AIME metabolic competence (metabolism negative), Deisenroth Lab (AID 2284039; active means hit-call score of the fitted dose curve at least 0.9, where 1 is the maximum;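 further: cell viability via live-cell protease substrate cleaved to fluorescent probe; cells exposed 24 h to medium preincubated 2 h with alginate-water beads without S9; loss of fluorescence signal means loss of viability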)
Method in brief: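 Fluorescence from a live-cell protease substrate, read after 24 h in VM7Luc4E2 cells, indicated viability. Test medium came from a 2 h AIME step without hepatic S9 (alginate-water microspheres); concentrations spanned 0.002 - 200 uM, single technical replicate per run.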

[5] = CCTE_Shafer_MEA_acute_cross_correlation_area: CCTE's Neural Acute Assay for Area of Cross Correlation, Shafer Lab (AID 2284024);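 further: area under pooled inter-electrode spike cross-correlation near zero lag as percent change from own baseline; curves fitted for loss of cross-correlation area so actives lower synchrony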;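 on outcome: rat primary cortical neuron networks on 48-well MEA at DIV 13 or 15 with 40 min exposure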
Method in brief: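 Plates equilibrated 20 min at 37 C, then 40 min baseline was recorded, compound was added (0.03-40 uM), and a further 40 min was recorded. Wells needed ≥10 active electrodes (≥5 spikes/min) on exposure day.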

[6] = CCTE_Shafer_MEA_acute_cross_correlation_HWHM: CCTE's Neural Acute Assay for Cross Correlation at Half Width at Half Maximum, Shafer Lab (AID 2284026);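 further: percent change per well from pre-dose baseline in spike cross-correlogram half width; hits are a decrease in cross-correlogram half width relative to DMSO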;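 on outcome: spontaneous network firing of rat primary cortical neurons on multiwell microelectrode arrays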
Method in brief: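 Rat cortical neuron cultures on microelectrode arrays were equilibrated 20 min at 37 C, recorded 40 min at baseline, then 40 min after compound addition (0.03-40 uM, ≥3 wells). Spikes were detected at 8x rms noise after 300-5000 Hz band-pass filtering.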

[7] = CCTE_Shafer_MEA_acute_synchrony_index: CCTE's Neural Acute Assay for Synchrony, Shafer Lab (AID 2284027);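 further: network synchrony index of spontaneous spiking in primary rat cortical neurons on MEAs; fitted for loss of signal so actives lower synchrony relative to DMSO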
Method in brief: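 The synchrony index is taken as percent change per well between a 40 min baseline and a 40 min recording with compound (0.03–40 uM), at 37C. Rat cortical cultures on multiwell MEAs at DIV 13 or 15, spike threshold 8× rms noise.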

[8] = CCTE_Shafer_MEA_dev_firing_rate_mean: CCTE's Neural Network Formation Assay for Mean Firing Rate, Shafer Lab (AID 2284031)
Method in brief: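 Spike frequency (spikes/recording length, averaged over active electrodes) was recorded on days 5, 7, 9 and 12 and collapsed to AUC; rat cortical cultures received compound continuously over 12 days of network development.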

[9] = CCTE_Shafer_MEA_dev_per_burst_spike_percent: CCTE's Neural Network Formation Assay for Percent of Spikes in a Burst, Shafer Lab (AID 2284032);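 on AC50: fitted as a decrease in burst spike percentage below DMSO baseline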
Method in brief: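 Value is trapezoidal AUC over recordings on days 5, 7, 9 and 12 of the well-mean fraction of spikes falling in single-electrode bursts; rat cortical cultures exposed continuously from plating, treatment renewed DIV 5 and 9, fitted downward against DMSO.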

[10] = CCTE_Shafer_MEA_dev_active_electrodes_number: CCTE's Neural Network Formation Assay for Number of Active Electrodes, Shafer Lab (AID 2284040; active means hit-call score of the fitted dose curve at least 0.9, where 1 is the maximum;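 further: potency for loss of active electrodes versus DMSO so lower counts are hits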)
Method in brief: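 Counts electrodes per well firing at least 5 spikes/min, recorded on days 5, 7, 9 and 12 in rat cortical cultures dosed continuously from plating (treatment refreshed DIV 5, 9). Value is the area under the curve over recordings, fitted downward relative to DMSO.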

## CCN(CCO)CCO
[1]
  outcome: inactive
[2]
  outcome: inactive
[3]
  outcome: inactive
[4]
  outcome: inactive

## N#Cc1cccnc1
[5]
  outcome: inactive
[6]
  outcome: inactive
[7]
  outcome: inactive
[1]
  outcome: inactive
[3]
  outcome: inactive

## CCCCOC(=O)COC(=O)c1ccccc1C(=O)OCCCC
[5]
  AC50: 0.0115 µM (active)
[6]
  outcome: inactive
[7]
  outcome: inactive

## CS(=O)(=O)c1ccc(C(=O)C2C(=O)CCCC2=O)c(Cl)c1COCC(F)(F)F
[5]
  outcome: inactive
[6]
  outcome: inactive
[7]
  outcome: inactive
[8]
  outcome: inactive
[9]
  outcome: inactive

## CC1(C)[C@H](C(=O)O[C@H](C#N)c2cccc(Oc3ccccc3)c2)[C@@H]1/C=C(\Cl)C(F)(F)F
[5]
  AC50: 0.0359 µM (active)
[6]
  AC50: 23.7 µM (active)
[7]
  AC50: 0.45 µM (active)
[8]
  outcome: inactive
[9]
  AC50: 22.7 µM (active)
[10]
  AC50: 12.9 µM (active)

## CCOc1ccc(N)cc1
[1]
  outcome: inactive
[2]
  outcome: inactive
[3]
  outcome: inactive
[4]
  outcome: inactive

## CCCCCCCCCCCCc1cccc(S(=O)(=O)O)c1
[5]
  outcome: inactive
[6]
  outcome: inactive
[7]
  outcome: inactive
[2]
  outcome: inactive
[4]
  outcome: inactive

## N#CCC#N
[1]
  outcome: inactive
[2]
  outcome: inactive
[3]
  outcome: inactive
[4]
  outcome: inactive

## Oc1ccc(Cc2ccc(O)cc2)cc1
[5]
  AC50: 0.00164 µM (active)
[6]
  outcome: inactive
[7]
  outcome: inactive

## O=C(O)COc1ccc(Cl)cc1
[1]
  outcome: inactive
[3]
  outcome: inactive
[4]
  outcome: inactive

## Oc1cc(Cl)c(Cl)cc1Cl
[5]
  outcome: inactive
[6]
  AC50: 30.2 µM (active)
[7]
  AC50: 30.5 µM (active)
[2]
  AC50: 100 µM (active)
[4]
  outcome: inactive

## CC(C)(C)c1ccccc1O
[5]
  outcome: inactive
[6]
  AC50: 20 µM (active)
[7]
  AC50: 20 µM (active)

## OCCCCO
[5]
  outcome: inactive
[6]
  outcome: inactive
[7]
  outcome: inactive

## CN(C)C(=S)S
[5]
  outcome: inactive
[6]
  outcome: inactive
[7]
  outcome: inactive
[4]
  outcome: inactive

## Cc1ccccc1OP(=O)(Oc1ccccc1C)Oc1ccccc1C
[5]
  outcome: inactive
[6]
  AC50: 23.1 µM (active)
[7]
  AC50: 28.1 µM (active)
[8]
  outcome: inactive
[9]
  AC50: 15 µM (active)
[10]
  AC50: 20.2 µM (active)

## CNC(=O)O/N=C/C(C)(C)S(C)(=O)=O
[1]
  outcome: inactive
[2]
  outcome: inactive
[3]
  outcome: inactive
[4]
  outcome: inactive
